From PubChem BioAssay (EPA / NIEHS)
Inconclusive results are not listed. Activity calls are given as the source filed them. Rule for the calls: active = hit-call score of the fitted dose curve at least 0.9, where 1 is the maximum; inconclusive = response in the unintended direction; inactive = score below 0.9.

These molecules were tested against PGR (gene 5241) (UniProt P06401) (assay: NVS_NR_hPR: NovaScreen (NVS) Nuclear Receptor Binding Assay for human Progestron Receptor (PR) (AID 2283360);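 note: active means loss of bound radioligand signal versus DMSO baseline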).
How it was run: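 T47D-derived receptor preparation, cell-free, with tritiated or iodinated radioligand displacement measured by scintillation 18 h post-dosing. Single 25 uM duplicate screen, then concentration series; signal loss relative to DMSO.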

PGR (gene 5241), sequence (P06401 whole entry, looked up): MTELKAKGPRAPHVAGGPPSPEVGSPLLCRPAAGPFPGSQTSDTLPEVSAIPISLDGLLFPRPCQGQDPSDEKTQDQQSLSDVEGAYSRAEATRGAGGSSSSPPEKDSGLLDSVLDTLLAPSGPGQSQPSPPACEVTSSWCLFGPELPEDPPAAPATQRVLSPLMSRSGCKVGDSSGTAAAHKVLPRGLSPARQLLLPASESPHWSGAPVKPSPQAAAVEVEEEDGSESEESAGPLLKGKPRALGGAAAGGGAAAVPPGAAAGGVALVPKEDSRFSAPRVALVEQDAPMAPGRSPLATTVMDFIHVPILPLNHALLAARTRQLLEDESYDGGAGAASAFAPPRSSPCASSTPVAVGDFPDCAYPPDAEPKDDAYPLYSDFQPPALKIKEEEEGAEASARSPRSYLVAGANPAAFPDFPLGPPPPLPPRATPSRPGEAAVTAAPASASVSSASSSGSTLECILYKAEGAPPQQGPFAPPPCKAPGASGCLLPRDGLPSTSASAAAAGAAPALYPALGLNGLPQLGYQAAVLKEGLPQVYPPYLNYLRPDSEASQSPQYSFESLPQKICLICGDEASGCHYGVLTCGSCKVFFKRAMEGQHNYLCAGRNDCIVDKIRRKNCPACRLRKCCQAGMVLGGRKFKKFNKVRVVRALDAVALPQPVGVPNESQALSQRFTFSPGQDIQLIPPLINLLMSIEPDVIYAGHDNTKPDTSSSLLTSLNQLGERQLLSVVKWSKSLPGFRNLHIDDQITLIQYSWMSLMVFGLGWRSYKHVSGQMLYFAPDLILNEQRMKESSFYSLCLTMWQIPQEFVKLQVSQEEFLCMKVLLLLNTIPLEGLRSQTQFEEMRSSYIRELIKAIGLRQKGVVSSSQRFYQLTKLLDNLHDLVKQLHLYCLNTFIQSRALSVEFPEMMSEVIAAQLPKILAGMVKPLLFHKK

Compound | outcome | AC50
Nc1cccc2ccccc12 | inactive | 
CC(C)(C)CC(C)(C)c1ccc(O)cc1 |  | 10.8 µM (active)
COC[C@H](C)N(C(=O)CCl)c1c(C)csc1C |  | 8.39 µM (active)
N#CCc1ccc(Cl)cc1 | inactive | 
C=CC(=O)N(C)C | inactive | 
